Experiment [1] is described as follows: small molecules captured by biotinylated probe aFSTL3 – biochemical, small-molecule microarray, fluorescence 635/667, stem cell growth factor project, primary screen (AID 1064).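 Further: measures binding of the biotinylated anti-FSTL3 antibody to printed compounds.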 As to conditions: higher = more signal.
The nature of experiment [2]: binders from COS7 lysate, DM2A8 probe, primary screen, torsin A project, cell lysate, small-molecule microarray, fluorescence 635/667 (AID 1065). To be noted: higher = more signal, COS7 lysate expressing mutant human TOR1A.
Experiment [3] in a line: small molecules captured by biotinylated probe aFGF2 – biochemical, small-molecule microarray, fluorescence 635/667, stem cell growth factor project, primary screen (AID 1067).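 Further: measures binding of biotinylated aFGF2 protein to printed compounds on slides; z-score merges feature fluorescence and signal-to-noise across triplicate slides.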 To be noted: higher = more signal.
Experiment [4] in a line: small molecules captured by biotinylated probe aFGF10 – biochemical, small-molecule microarray, fluorescence 635/667, stem cell growth factor project, primary screen (AID 1071).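 Further: score merges 667 nm spot intensity and signal to noise from triplicate slides.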 As to conditions: higher = more signal.
Experiment [5] addresses Neurogenic locus notch homolog protein 2 (Homo sapiens) (UniProt Q04721). The experiment in a line: small molecules binding Notch2 protein – biochemical, small-molecule microarray, 635 nm fluorescence, stem cell growth factors, primary screen (AID 1073). To be noted: higher = more signal.
Experiment [6] concerns the target Pro-neuregulin-1, membrane-bound isoform (Homo sapiens) (UniProt Q02297). The experiment in a line: small molecules binding neuregulin-1 protein – biochemical, small-molecule microarray, fluorescence 635/667, psychiatric disease protein project, primary screen (AID 1075).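 Further: score combines 667 nm spot fluorescence with signal to noise.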 As to conditions: NRG1 binding, 635 nm fluorescence, higher = more signal.
In experiment [7] the test system is Neuregulin-1 EGF-like domain. Put plainly: small molecules binding NRG1 EGF domain – biochemical, small-molecule microarray, 635 nm fluorescence, primary screen (AID 1081).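 Further: binding of the protein to compounds printed on small-molecule microarray slides.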 As to conditions: higher = more signal.
The nature of experiment [8]: FRG1 expression reporter modulators in myotubes – cell-based, C2C12 myotubes, firefly/Renilla luciferase, luminescence, FRG1 inhibition for FSHD, primary screen (AID 1084). As to conditions: FRG1 promoter luciferase, higher = more signal, called active from +8 up or from −8 down.
Experiment [9] is described as follows: small molecules captured by biotinylated probe aFST – biochemical, small-molecule microarray, fluorescence 635/667, stem cell growth factor project, primary screen (AID 1086).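 Further: score merges 667 nm fluorescence with signal-to-noise of each printed compound spot.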 As to conditions: higher = more signal.
The nature of experiment [10]: binders of probe aHhip on microarray, primary screen, stem cell growth factor project, biochemical, small-molecule microarray, fluorescence 635/667 (AID 1087).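 Further: score merges spot fluorescence at 667nm with spot signal to noise ratio.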 To be noted: higher = more signal.
Experiment [11] has as its system PRMT1 (protein arginine N-methyltransferase 1). The experiment in a line: small molecules binding arginine methyltransferase PRMT1 – biochemical, small-molecule microarray, 635 nm fluorescence, primary screen (AID 1088).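 Further: binding of Prmt1 protein to compounds spotted on small-molecule microarray slides.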 To be noted: higher = more signal.
Experiment [12] in a line: growth effects on S. cerevisiae YJM789 – YJM789 clinical isolate, OD600, 24 h, basal, primary screen (AID 1089).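 Further: growth of clinical yeast isolate S. cerevisiae YJM 789 seeded 1000 cells per well; test concentration not given here.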 As to conditions: higher = more signal, called active from +8 up or from −8 down.
Experiment [13] can be described thus: S. pombe growth modifiers, basal conditions – strain 972, OD600, 24 h, no modulator, primary screen (AID 1090).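 Further: basal condition with compound alone and no growth modifier present; test concentration not given here.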 To be noted: S. pombe 972 growth, higher = more signal, called active from +8 up or from −8 down.
A short description of experiment [14]: budding yeast growth modifiers under rapamycin – strain BY4716, OD600, 96 h, primary screen (AID 1091). Further: test concentration not given here. To be noted: S. cerevisiae BY4716 + rapamycin, higher = more signal, called active from +8 up or from −8 down.
The target in experiment [15] is Torsin-1A-interacting protein 2 (Homo sapiens) (UniProt Q8NFQ8). Put plainly: small molecules binding lysate-expressed LULL1 – cell lysate, human LULL1 lysate, 635/667 nm fluorescence, primary screen (AID 1092).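 Further: probe is lysate of COS7 cells overexpressing human LULL1; score merges per-feature 667 nm fluorescence with signal-to-noise.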 As to conditions: small-molecule microarray, hLULL1 lysate binding, 635 nm fluorescence; higher = more signal.
Experiment [16] in a line: optical density change of DRC41 E. coli – strain DRC41, OD650, 24 h, E. coli filamentation project, primary screen (AID 1093).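 Further: MC1000 strain lacking acrAB efflux and sulA so SOS filamentation is blocked; test concentration not given here.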 To be noted: E. coli DRC41 growth, higher = more signal, called active from +8 up or from −8 down.
A short description of experiment [17]: probe aLefty2 binding to arrayed compounds – biochemical, biotinylated probe, 635/667 nm fluorescence, primary screen (AID 1094).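 Further: score merges spot fluorescence near 667 nm with spot signal-to-noise ratio.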 As to conditions: small-molecule microarray, higher = more signal.
Experiment [18] has as its system Noggin (protein binding on small-molecule microarray). The experiment in a line: small molecules binding Noggin protein – biochemical, 635/667 nm fluorescence, primary screen (AID 1095).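 Further: score merges 667 nm feature fluorescence with signal to noise over triplicate slides.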 As to conditions: 635 nm fluorescence, higher = more signal.
The target of experiment [19] is Neurogenic locus notch homolog protein 3 (Homo sapiens) (UniProt Q9UM47). Put plainly: small molecules binding NOTCH3 protein – biochemical, 635/667 nm fluorescence, primary screen (AID 1096). As to conditions: small-molecule microarray, 635 nm fluorescence, higher = more signal.
Experiment [20] in a line: probe aEGFR binding to arrayed compounds – biochemical, biotinylated probe, 635/667 nm fluorescence, primary screen (AID 1097).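 Further: probe is a biotinylated anti-EGFR antibody binding compounds printed on slides; score combines fluorescence near 667 nm and signal to noise of each spot.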 As to conditions: small-molecule microarray, higher = more signal.

The source made the active and inactive calls.

Sequence of Neurogenic locus notch homolog protein 2 (Homo sapiens) (Q04721 whole entry, looked up, canonical isoform): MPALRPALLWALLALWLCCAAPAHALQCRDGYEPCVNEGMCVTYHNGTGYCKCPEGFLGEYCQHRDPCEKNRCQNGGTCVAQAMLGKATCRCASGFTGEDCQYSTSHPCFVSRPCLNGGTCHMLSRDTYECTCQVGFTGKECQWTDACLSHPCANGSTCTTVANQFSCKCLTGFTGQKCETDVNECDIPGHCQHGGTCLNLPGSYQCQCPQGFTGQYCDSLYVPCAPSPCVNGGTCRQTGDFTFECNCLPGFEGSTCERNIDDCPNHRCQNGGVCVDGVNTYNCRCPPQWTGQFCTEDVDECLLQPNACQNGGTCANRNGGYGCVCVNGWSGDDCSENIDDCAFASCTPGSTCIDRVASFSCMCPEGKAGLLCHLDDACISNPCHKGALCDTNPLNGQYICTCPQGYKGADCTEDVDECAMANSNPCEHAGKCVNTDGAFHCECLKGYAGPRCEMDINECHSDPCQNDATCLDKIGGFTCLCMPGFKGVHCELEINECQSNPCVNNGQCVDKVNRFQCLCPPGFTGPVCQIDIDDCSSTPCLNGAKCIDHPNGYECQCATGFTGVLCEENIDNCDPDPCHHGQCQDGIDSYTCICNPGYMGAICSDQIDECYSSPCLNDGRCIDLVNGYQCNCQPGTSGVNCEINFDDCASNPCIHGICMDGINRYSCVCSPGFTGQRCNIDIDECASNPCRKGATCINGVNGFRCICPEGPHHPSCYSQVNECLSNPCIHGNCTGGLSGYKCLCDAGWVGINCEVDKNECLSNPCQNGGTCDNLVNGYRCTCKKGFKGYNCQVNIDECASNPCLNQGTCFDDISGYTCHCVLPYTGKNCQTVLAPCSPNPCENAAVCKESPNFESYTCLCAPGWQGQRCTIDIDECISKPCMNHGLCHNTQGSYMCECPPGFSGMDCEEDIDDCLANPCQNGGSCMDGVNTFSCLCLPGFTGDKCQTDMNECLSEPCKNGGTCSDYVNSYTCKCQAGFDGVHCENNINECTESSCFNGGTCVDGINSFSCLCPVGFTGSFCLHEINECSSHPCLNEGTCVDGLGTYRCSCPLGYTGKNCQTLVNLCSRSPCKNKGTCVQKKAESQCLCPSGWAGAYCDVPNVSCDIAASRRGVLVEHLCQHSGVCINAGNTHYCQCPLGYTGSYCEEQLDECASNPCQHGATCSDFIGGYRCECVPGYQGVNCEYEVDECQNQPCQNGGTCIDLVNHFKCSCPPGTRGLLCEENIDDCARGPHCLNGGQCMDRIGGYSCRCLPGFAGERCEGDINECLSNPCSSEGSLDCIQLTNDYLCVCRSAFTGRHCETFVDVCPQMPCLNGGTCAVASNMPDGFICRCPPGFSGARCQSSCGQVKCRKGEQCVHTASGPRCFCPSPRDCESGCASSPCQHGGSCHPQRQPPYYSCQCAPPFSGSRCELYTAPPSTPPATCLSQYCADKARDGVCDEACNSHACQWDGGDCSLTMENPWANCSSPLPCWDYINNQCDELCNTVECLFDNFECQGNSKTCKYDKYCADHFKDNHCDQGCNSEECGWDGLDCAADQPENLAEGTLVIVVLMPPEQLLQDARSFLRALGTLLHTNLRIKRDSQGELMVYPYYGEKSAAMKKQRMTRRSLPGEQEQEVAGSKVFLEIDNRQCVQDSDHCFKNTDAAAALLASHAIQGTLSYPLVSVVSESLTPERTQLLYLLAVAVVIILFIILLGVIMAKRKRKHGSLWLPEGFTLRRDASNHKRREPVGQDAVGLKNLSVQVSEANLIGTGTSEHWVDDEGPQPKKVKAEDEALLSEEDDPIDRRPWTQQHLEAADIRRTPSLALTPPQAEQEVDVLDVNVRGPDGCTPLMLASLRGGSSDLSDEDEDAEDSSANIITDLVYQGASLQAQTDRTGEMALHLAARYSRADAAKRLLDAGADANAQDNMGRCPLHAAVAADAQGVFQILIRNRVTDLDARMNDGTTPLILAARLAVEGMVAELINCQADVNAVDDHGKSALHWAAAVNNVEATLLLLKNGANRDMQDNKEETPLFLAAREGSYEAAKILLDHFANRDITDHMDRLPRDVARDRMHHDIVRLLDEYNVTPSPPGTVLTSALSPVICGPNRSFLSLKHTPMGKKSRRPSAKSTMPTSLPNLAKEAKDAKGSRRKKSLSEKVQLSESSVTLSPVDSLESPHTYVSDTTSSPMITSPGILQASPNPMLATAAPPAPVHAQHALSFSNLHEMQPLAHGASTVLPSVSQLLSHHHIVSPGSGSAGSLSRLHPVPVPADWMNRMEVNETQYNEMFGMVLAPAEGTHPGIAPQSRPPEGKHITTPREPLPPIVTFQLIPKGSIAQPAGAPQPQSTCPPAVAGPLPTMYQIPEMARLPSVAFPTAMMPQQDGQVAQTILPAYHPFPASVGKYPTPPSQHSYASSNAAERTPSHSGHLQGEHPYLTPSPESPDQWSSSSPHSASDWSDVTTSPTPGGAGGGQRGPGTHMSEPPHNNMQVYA
Sequence of Neurogenic locus notch homolog protein 3 (Homo sapiens) (Q9UM47 whole entry, looked up): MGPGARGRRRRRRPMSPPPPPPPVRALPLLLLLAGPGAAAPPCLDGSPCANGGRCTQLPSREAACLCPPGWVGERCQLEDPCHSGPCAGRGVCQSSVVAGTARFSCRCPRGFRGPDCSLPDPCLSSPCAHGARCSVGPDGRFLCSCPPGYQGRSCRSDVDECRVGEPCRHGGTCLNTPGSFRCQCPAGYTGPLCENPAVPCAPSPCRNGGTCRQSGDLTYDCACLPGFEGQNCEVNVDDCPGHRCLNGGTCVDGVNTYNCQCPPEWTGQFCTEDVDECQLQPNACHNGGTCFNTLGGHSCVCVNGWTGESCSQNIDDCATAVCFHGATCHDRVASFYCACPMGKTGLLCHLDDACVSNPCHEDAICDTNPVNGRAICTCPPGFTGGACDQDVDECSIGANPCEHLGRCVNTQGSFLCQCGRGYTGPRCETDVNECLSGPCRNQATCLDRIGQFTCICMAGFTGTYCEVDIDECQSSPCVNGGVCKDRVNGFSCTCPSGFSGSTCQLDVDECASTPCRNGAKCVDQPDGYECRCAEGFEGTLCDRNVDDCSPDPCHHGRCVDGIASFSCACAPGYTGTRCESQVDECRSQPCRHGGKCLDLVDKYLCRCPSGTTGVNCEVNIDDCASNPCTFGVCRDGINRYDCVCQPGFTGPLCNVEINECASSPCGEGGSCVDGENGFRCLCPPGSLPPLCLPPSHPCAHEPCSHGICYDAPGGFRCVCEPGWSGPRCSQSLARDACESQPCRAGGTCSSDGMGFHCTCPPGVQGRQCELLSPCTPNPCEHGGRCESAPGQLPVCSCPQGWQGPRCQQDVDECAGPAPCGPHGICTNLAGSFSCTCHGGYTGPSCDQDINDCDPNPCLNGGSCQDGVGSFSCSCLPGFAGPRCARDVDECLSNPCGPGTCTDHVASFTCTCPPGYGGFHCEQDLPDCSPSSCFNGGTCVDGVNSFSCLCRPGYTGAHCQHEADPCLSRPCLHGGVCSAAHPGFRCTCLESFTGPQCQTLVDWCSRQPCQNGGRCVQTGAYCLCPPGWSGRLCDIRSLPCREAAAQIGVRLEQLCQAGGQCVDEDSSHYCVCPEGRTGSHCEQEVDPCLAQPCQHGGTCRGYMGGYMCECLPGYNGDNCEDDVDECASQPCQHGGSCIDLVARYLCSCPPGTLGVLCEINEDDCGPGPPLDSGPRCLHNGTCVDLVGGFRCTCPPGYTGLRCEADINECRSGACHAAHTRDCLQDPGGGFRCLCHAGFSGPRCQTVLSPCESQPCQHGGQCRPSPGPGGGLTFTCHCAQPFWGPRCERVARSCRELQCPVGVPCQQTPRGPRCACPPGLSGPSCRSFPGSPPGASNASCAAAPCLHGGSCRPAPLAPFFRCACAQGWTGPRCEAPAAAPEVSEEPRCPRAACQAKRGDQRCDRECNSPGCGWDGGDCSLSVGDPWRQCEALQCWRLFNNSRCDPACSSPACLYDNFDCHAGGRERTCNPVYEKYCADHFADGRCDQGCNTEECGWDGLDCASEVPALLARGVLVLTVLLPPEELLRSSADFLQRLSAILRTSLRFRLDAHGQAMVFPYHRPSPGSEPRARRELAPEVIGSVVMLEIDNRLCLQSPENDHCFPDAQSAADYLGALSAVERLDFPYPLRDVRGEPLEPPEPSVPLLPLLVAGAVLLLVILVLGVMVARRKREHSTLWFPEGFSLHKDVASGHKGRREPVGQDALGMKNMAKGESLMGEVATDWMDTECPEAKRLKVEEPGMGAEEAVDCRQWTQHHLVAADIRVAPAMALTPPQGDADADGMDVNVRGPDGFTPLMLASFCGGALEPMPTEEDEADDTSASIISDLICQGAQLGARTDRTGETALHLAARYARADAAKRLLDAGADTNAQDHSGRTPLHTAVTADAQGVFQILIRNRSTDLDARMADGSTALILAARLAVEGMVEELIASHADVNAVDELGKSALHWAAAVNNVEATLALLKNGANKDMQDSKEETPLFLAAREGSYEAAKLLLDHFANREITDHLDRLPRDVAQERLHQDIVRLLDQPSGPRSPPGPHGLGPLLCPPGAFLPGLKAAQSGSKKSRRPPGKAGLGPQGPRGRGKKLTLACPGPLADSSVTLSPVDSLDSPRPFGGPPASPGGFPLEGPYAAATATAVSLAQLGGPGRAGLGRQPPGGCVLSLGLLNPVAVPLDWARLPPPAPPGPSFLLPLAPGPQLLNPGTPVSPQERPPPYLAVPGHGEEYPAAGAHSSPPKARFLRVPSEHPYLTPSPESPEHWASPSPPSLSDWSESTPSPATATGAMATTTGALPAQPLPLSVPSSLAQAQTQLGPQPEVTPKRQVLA

Turning to `O=C1[C@H]2[C@H]3[C@H](O)[C@H](O)CC(=NOCc4ccccc4)[C@@H]3CC[C@H]2C(=O)N1C1CCCCC1`, the composite z-score is -0.116 in experiment [1]; 0.487 in experiment [2]; -0.098 in experiment [3]; 0.292 in [4]; 0.0141 in [5]; 1.1 in experiment [6]. The composite z-score in experiment [7] was 0.564; in experiment [9] it was 0.0422; in [10] it was 0.0024; in [11], 1.1; in [15] it was 1.32; in [17], -0.166. For the same compound, the composite z-score in experiment [18] is -0.129; in [19], 0.287; in experiment [20] it was -0.13. In addition, the z-score in [8] is 0.32 (inactive); in experiment [12] it was 0.704 (inactive); in experiment [13], -3.36 (inactive); in [14] it was 0.485 (inactive); in [16], 0.0212 (inactive).
`CCOC(=O)[C@H](CC(C)C)NC(=O)CCC1CC(OC(=O)NCc2cccc3ccccc23)CC2(CCCC(COC(=O)NCCc3ccccc3OC)O2)O1` (stereo not given in full): the composite z-score was -0.414 in [1]; 0.301 in [2]; -0.108 in experiment [3]; 0.433 in [4]; 1.14 in experiment [5]; 0.174 in [6]. Moreover, the composite z-score in experiment [7] is 0.882; in experiment [9] it was 0.402; in experiment [10], -0.134; in experiment [11] it was 1.28; in [15], 2.96; in experiment [17] it was -0.0505. Also, the figures for the composite z-score in experiment [18], in [19] and in experiment [20] were 0.686, 0.957 and -0.0304, respectively. Besides, the z-score in [8] is 0.0171 (inactive); in experiment [12], -0.133 (inactive); in experiment [13], -0.0584 (inactive); in experiment [14], 0.407 (inactive); in [16], -0.197 (inactive).
For `C[C@@H]1C=CCC(=O)OC[C@H](C)C(=O)N[C@@H](C)C(=O)OC1`, the composite z-score in experiment [1] was -0.329; in [2] it was 0.907; in experiment [3], -0.162; in [4] it was 0.0108; in experiment [5], 0.0057; in experiment [6], -0.313. Moreover, the composite z-score in experiment [7] was -0.0497; in [9], 0.258; in experiment [10], -0.069; in [11], 0.552; in [15], -0.412; in [17], -0.293. The values for the composite z-score in experiment [18], in experiment [19] and in experiment [20] were 0.828, 0.254 and 0.0886, respectively. Besides, the z-score was -0.98 (inactive) in experiment [8]; 0.664 (inactive) in [12]; 0.406 (inactive) in [13]; -0.113 (inactive) in [14]; 0.715 (inactive) in experiment [16].
On to `O=C1C2=CC[C@H]3C(=O)N(Cc4ccc5c(c4)OCO5)C(=O)[C@H]3[C@H]2[C@H](O)[C@@H]2O[C@H]12`, for which the composite z-score was -0.319 in [1]; 0.295 in [2]; -0.141 in experiment [3]; 0.375 in experiment [4]; 0.617 in [5]; -0.149 in experiment [6]. Further, the composite z-score was -0.0029 in experiment [7]; 0.407 in experiment [9]; -0.308 in experiment [10]; -1.05 in [11]; 0.24 in [15]; -0.166 in experiment [17]. For the same compound, the composite z-score in experiment [18] came out at 0.616; in [19], 0.632; in experiment [20] it was 0.0083. For the same compound, the z-score is 0.593 (inactive) in experiment [8]; -0.108 (inactive) in experiment [12]; -0.682 (inactive) in experiment [13]; -0.611 (inactive) in experiment [14]; 0.347 (inactive) in experiment [16].
Consider `COc1ccc([Si](C)(C)[C@H]2[C@H](CC(=O)N3CCC[C@H]3CO)O[C@@]3(C(=O)N(Cc4cccc(N5C(=O)COc6ccccc65)c4)c4ccccc43)[C@@H]2C)cc1`, for which the composite z-score in experiment [1] is -0.126; in [2], 0.149; in [3] it was -0.0148; in experiment [4], 0.893; in experiment [5], 0.308; in experiment [6], 0.563. In addition, the composite z-score in experiment [7] was 0.983; in experiment [9], -0.0678; in [10] it was -0.0994; in [11], 1.41; in experiment [15], 2.25; in experiment [17] it was -0.166. Further, the composite z-score in experiment [18] is 1.61; in [19], 1.14; in experiment [20], -0.142. For the same compound, the z-score in [8] is -4.78 (inactive); in experiment [12] it was -2.58 (inactive); in experiment [13], -0.769 (inactive); in [14] it was -0.827 (inactive); in experiment [16] it was 1.43 (inactive).

(Values after PubChem BioAssay.)
